The list is not random: actives were taken first. Their share in the collection is about 1.9%.
APP transl inh: APP translation inhibition. hit rate 0.82% among 190,000. inhibition, % at 2 µM. SH-SY5Y APP 5'UTR-luciferase reporter, luminescence;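 active means inhibition above a set limit, derived from the sample mean plus 3 SD, cut at about 45% in these data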
BaF3 tox: parental Ba/F3 viability inhibition as JAK2V617F counter-screen | CellTiter-Glo ATP luminescence | inhibition, % at 5.6 µM | hit rate 1.1% among 220,000 | AID 1486;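 active means inhibition above a per-campaign cutoff, the mean inhibition of all tested compounds plus 3 SD, cut at about 27% in these data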;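 further: 0% = DMSO wells and 100% = JAK Inhibitor I control wells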
KLF5 inh: inhibitors of KLF5 expression | hit rate 0.23% among 290,000 | inhibition, % at 5 µM | DLD-1 KLF5 promoter-luciferase reporter, luminescence | AID 1700;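 active means inhibition above a per-plate limit of that plate's mean compound inhibition plus 3 SD, cut at about 60% in these data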;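 further: 0% = DMSO wells and 100% = LY294002 at 200 µM; higher means less KLF5 promoter-driven luciferase light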
IEC-6 cytotox: kills IEC-6 intestinal cells in KLF5 counter-screen. inhibition, % at 5 µM. hit rate 0.78% among 290,000. IEC-6 cytotoxicity, luminescence viability. AID 1825; in the data active means inhibition above about 22%;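 further: 0% = plate median of test compound wells and 100% = cytotoxic reference compound wells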
Ba/F3 V617F tox: loss of viability in JAK2V617F-driven Ba/F3 cells; hit rate 1.1% among 220,000; inhibition, % at 5.6 µM; Ba/F3 EpoR-JAK2V617F viability, ATP luminescence;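 active means inhibition above the campaign mean plus 3 SD over all tested compounds, cut at about 24% in these data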;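 further: cytokine-independent growth of Ba/F3 cells driven by EpoR plus mutant JAK2; 0% = DMSO-treated cells and 100% = JAK inhibitor I control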
The depositor's hits bear a star.

Screening Cc1ccccc1C(=O)Nc1cccc(NC(=O)Cn2cnc3c(=O)n(C)c(=O)n(C)c32)c1 returned APP transl inh 13, BaF3 tox 42*, KLF5 inh 8, IEC-6 cytotox -4 and Ba/F3 V617F tox 68*.
Screening O=C(N/N=C/c1ccco1)C1CC1c1ccccc1 (centres undefined) returned APP transl inh 2, BaF3 tox 8, KLF5 inh 22, IEC-6 cytotox 5 and Ba/F3 V617F tox 3.
`Cc1csc(NC(=O)CCSCCc2ccccn2)n1` gave APP transl inh -6, BaF3 tox 1, KLF5 inh -16, IEC-6 cytotox -2 and Ba/F3 V617F tox -4.
Screening COC(=O)C(C)Sc1nc2c([nH]c3ccccc32)c(=O)n1C (centres undefined) returned APP transl inh -23, BaF3 tox 4, KLF5 inh 8, IEC-6 cytotox 6 and Ba/F3 V617F tox -2.
`Cc1ccc2ccc3cccnc3c2n1` gave KLF5 inh -21 and IEC-6 cytotox 72*.
COc1cc(CCC(=O)OCC(=O)Nc2ccc3c(c2)OCO3)cc(OC)c1OC was read as KLF5 inh -24 and IEC-6 cytotox 5.
`Cc1ccc[n+](CC(=O)/C=C2\N(C)c3ccccc3C2(C)C)c1` gave APP transl inh 15, BaF3 tox 54*, KLF5 inh 6, IEC-6 cytotox 6 and Ba/F3 V617F tox 51*.
Screening Cc1[nH]n(-c2ccccc2)c(=O)c1N=Nc1ccccc1O returned APP transl inh 58*, BaF3 tox 13, KLF5 inh 8, IEC-6 cytotox 0 and Ba/F3 V617F tox 0.
Screening CCN1CCN(CCCN(Cc2ccco2)C(=S)Nc2ccc(C)c(Cl)c2)CC1 returned APP transl inh 3, BaF3 tox 32*, KLF5 inh -4, IEC-6 cytotox 1 and Ba/F3 V617F tox 37*.
COc1cccc(-c2cc(=O)c3cc(NC(=O)c4ccc(Cl)cc4)ccc3[nH]2)c1 was read as APP transl inh 78*, BaF3 tox 10, KLF5 inh -10, IEC-6 cytotox 4 and Ba/F3 V617F tox 1.
For COc1cccc(C(=O)CC(=O)C(=O)Nc2cccc([N+](=O)[O-])c2C)c1 the results were KLF5 inh -19 and IEC-6 cytotox 1.
`COc1cc(C(=O)Oc2ccc(/C=N/NC(=O)c3ccncc3)cc2)cc(OC)c1OC` gave KLF5 inh -18 and IEC-6 cytotox -4.
`CCC(=O)NC1CCN(C(=S)NC)CC1` gave APP transl inh 6, BaF3 tox 62*, KLF5 inh 1, IEC-6 cytotox -12 and Ba/F3 V617F tox -6.
`CCOC(=O)N1CCN(C(=O)c2cc(-c3ccc(F)cc3)[nH]c2C)CC1` gave APP transl inh 2, BaF3 tox 0, KLF5 inh 2, IEC-6 cytotox -6 and Ba/F3 V617F tox 5.
For Cc1ccc(/C(N)=N/OC(=O)c2ccc(Cl)cc2Cl)cc1 the results were APP transl inh -154, BaF3 tox 3, KLF5 inh -50, IEC-6 cytotox -7 and Ba/F3 V617F tox -6.
For COc1cccc(C(=O)N/N=C(/c2ccccc2)c2ccccn2)c1 the results were APP transl inh 15, BaF3 tox 97*, KLF5 inh 20, IEC-6 cytotox 19 and Ba/F3 V617F tox 101*.
`CCOC(=O)N1CCN(C(=S)NC)CC1` gave APP transl inh -6, BaF3 tox 4, KLF5 inh -5, IEC-6 cytotox 2 and Ba/F3 V617F tox -2.
CCOc1ccc(-c2cnc3n2CCC3)cc1 was read as APP transl inh 46*, BaF3 tox 7, KLF5 inh -34, IEC-6 cytotox -6 and Ba/F3 V617F tox 0.
Screening O=C(OCn1ncc(Br)c(Br)c1=O)c1c(F)cccc1F returned APP transl inh 96*, BaF3 tox 67*, KLF5 inh -39, IEC-6 cytotox 11 and Ba/F3 V617F tox 74*.
For Cc1ccc(Cl)cc1N1CCN(C(=S)NCCc2ccccc2)CC1 the results were APP transl inh -14, BaF3 tox 7, KLF5 inh -32, IEC-6 cytotox -3 and Ba/F3 V617F tox 0.
For COC(=O)c1ccc2nc(Nc3nc4c(F)cc(F)cc4s3)sc2c1 the results were APP transl inh 4, BaF3 tox 6, KLF5 inh 92*, IEC-6 cytotox 10 and Ba/F3 V617F tox 2.

Assay outcomes from PubChem BioAssay.
